Screening data from PubChem BioAssay.
AmpC inh no detg = blocks E. coli AmpC beta-lactamase in detergent-free assay; actives 0.52% (n = 330,000); AID 485341; AmpC nitrocefin hydrolysis, absorbance 480 nm, 0.0001% Triton; P00811; Potency, µM (doses to about 57.1 µM), inactives show at the top dose activity change, negative = inhibition, most hits filed as inhibitors;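 further: potency means the concentration at half of the fitted maximal effect; plate controls were no compound for no effect and no enzyme for full effect; nearly all actives have a fitted effect of over 20% in size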
Target sequence (P00811 whole entry, looked up): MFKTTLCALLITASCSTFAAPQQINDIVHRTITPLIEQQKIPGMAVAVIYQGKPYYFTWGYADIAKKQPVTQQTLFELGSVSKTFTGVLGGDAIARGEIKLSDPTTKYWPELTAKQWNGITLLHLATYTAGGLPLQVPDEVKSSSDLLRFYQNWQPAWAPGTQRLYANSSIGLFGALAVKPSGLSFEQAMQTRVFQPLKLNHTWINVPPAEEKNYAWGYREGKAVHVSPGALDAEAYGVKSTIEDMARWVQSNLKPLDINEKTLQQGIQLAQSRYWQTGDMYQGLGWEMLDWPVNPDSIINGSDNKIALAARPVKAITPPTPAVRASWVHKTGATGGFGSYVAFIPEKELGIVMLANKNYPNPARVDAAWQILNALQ
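20 mM phosphate pH 7.0 + 0.01% (detergent screen) or 0.0001% Triton X-100; 5.3 nM AmpC reagent; cpd preinc 15 min RT; nitrocefin (800 uM stock) to start; A480 q20 s × 4 min; Activity was normalised to no-enzyme and no-compound control wells.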
FMDV antiviral = foot and mouth disease virus antiviral activity | FMDV antiviral cell-based qHTS | Potency, µM (titrated, usually from 57.9 µM), for inactives: at the top dose activity change, negative = inhibition, actives largely listed as inhibitors | actives 1.2% (n = 410,000); calls by dose curve; tested in HEK293T cells; further: read-out not given here; potency means the concentration at half of the fitted maximal effect; nearly all actives have a fitted effect of over 45% in size
HCV inh = HCV inhibition; actives 3.4% (n = 340,000); Huh7.5.1 HCVcc-Cre infection, luciferase reporter, 44 h; AID 651820; Potency, µM (top dose mostly 41.8 µM), without a hit: top-dose activity change, negative = inhibition, hits mostly inhibitors; further: potency means the concentration at half of the fitted maximal effect
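Infectious HCV cell culture screen: compound-treated cells (1,000/well, pre-plated 4 h) are infected with HCVcc-Cre at roughly 0.5 moi and grown 44 h. Infection is quantified by luciferase signal after 15 min substrate incubation at room temperature.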
AmpC inh detg = inhibitors of E. coli AmpC beta-lactamase with detergent | P00811 | AmpC hydrolysis of nitrocefin, absorbance 480 nm, 0.01% Triton | Potency, µM (series often up to 114 µM), for the others: top-dose activity change, negative = inhibition, usual class: inhibitors | actives 0.041% (n = 370,000) | AID 485294;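 further: potency means the concentration at half of the fitted maximal effect; 0% = no-compound wells and -100% = no-enzyme wells; nearly all actives have a fitted effect of over 25% in size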
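20 mM phosphate pH 7.0 + 0.01% (detergent screen) or 0.0001% Triton X-100; 5.3 nM AmpC reagent; cpd preinc 15 min RT; nitrocefin (800 uM stock) to start; A480 q20 s × 4 min; Activity was normalised to no-enzyme and no-compound control wells.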
HCMV inh = human cytomegalovirus inhibition; HFF cells, HCMV-luciferase reporter, 72 h; active compounds read low; activity change, negative = inhibition, % at 57.5 µM; actives 4.5% (n = 410,000); in the data active means activity change below about -60%; inconclusive means no clear call, values can overlap the other calls; inactive means above about -39%
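Steps: HFFs plated, 16 h 37C; compounds added; HCMV-luciferase added to MOI 1 PFU/cell; 72 h 37C; OneGlo reagent, 5 min room temperature; luminescence read, normalized to controls.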
Starred values were filed as active, the others as inactive; u = inconclusive; x = not tested or not shown; [ ] = remark or other dose. Rows were chosen to be rich in hits. Some 7.3% of all compounds tested hit in one or more screens of this group. Unless noted, the call rests on the fitted dose curve; in most records, active means well fitted curve in the direction sought with a large enough effect; inconclusive means small, poorly fitted or top-dose-only effect, or another doubt; inactive means no such curve, though single readings can be large; an effect the other way counts as inactive or inconclusive. Unless noted, on the % scale 0 is the no-effect control and ±100 the full control effect.

SMILES	AmpC inh no detg	FMDV antiviral	HCV inh	AmpC inh detg	HCMV inh
O=C(NCC(=O)N1CCN(Cc2ccccc2)CC1)c1ccccc1Cl	x	-14.7%	x	x	10.6
O=S(=O)(c1ccc(Cl)cc1)N1CCN(Cc2ccc(O)c3ncccc23)CC1	-58.9%	-16.1%	u	-5.2%	-97.9*
CC(NC(=O)/C(C#N)=C/c1ccco1)c1ccccc1 (centres undefined)	-15.2%	-5.8%	16.6%	3.4%	-19.7
O=C(Nc1ccc(-c2nc3ccccc3s2)cc1)c1cc(-n2cnnc2)ccc1Cl	101.9%	x	3.98µM*	-16.8%	-81.7*
Cc1c(S(=O)(=O)c2cccc(Cl)c2)nnn1-c1cccc(C(F)(F)F)c1	x	-16.6%	x	1.2%	-21.6
CCOC(=O)c1cc2[nH]c3ccccc3c2[n+](-c2ccc([N+](=O)[O-])cc2)c1N	-5.2%	u	10.8%	0.6%	-91.0*
O=C(NCCCN1CCCCC1)c1ccc2c(=O)n(CCc3ccccc3)c(=O)[nH]c2c1	-1.0%	8.0%	6.31µM*	-11.3%	-2.1
COc1ccc(-c2cc(C(=O)O)c3ccccc3n2)c(OC)c1	-19.2%	-18.3%	1.4%	u	0.3
Cc1cccc(C)c1OCc1cc(=O)n2ccsc2n1	x	-3.1%	x	-4.3%	-20.9
NS(=O)(=O)c1ccc(CCNC(=O)CN2C(=O)COc3ccc(S(=O)(=O)N4CCCC4)cc32)cc1	-3.2%	3.3%	1.0%	-2.8%	-28.3
COc1ccc(NC2=C(Cl)C(=O)N(CCc3ccccc3)C2=O)c(OC)c1	4.7%	-11.1%	-10.1%	-2.5%	6.2
CCn1c(COc2c(C)cccc2C)nnc1SCC(=O)N1CCN(c2ccccc2)CC1	109.9%	u	35.5µM*	1.5%	u
N#Cc1ccc(NC(=O)Nc2ccc(Oc3ccc(NC(=O)Nc4ccc(C#N)cc4)cc3)cc2)cc1	-50.1%	0.0%	u	10.5%	-82.4*
COc1cc([C@H]2NC(=O)C[C@@H]2C(=O)O)ccc1OC(C)C	x	x	x	x	-13.1
COc1ccc(Cl)cc1N(C)C(=O)Cc1noc2ccc(C)cc12	x	1.0%	x	11.6%	-16.3
O=c1c(-c2ccccc2)c(O)c2ccccc2n1-c1ccccc1	-10.2%	-4.5%	10.1%	6.3%	-63.8*
CCCCc1cc(=O)oc2cc(C)cc(OCC(=O)NCc3ccccn3)c12	59.8%	-18.3%	u	-10.6%	-29.6
O=C(CSc1ccc([N+](=O)[O-])cc1)c1ccccc1	x	1.0%	33.3%	x	-73.3*
COC(=O)C1=C(c2cccc3c2S(=O)(=O)c2ccccc2-3)C[C@@H]2CC[C@H]1N2C(=O)N1CCc2cc(OC)c(OC)cc2C1	121.7%	-30.2%	10µM*	u	-14.5
O=C(CC[C@H]1O[C@@H](n2cnc3c(NC(=O)c4ccccc4)ncnc32)[C@H](O)[C@@H]1O)NCc1cccc2ccccc12	x	-15.6%	x	x	-63.8*
COC(=O)c1ccccc1NC(=S)N(Cc1ccc2c(c1)OCO2)Cc1cc2cc(OC)ccc2[nH]c1=O	-19.7%	-11.3%	11.2µM*	u	u
N#Cc1ccc(-c2cccnc2)nc1SCc1ccc(Cl)c(Cl)c1	-24.7%	-26.4%	11.2µM*	u	-35.5
O=c1c2ccccc2nc(/C=C/c2ccccc2O)n1-c1ccc(Br)cc1	x	u	x	-3.5%	-63.4*
CCOCCCNC(=O)/C(C#N)=C/c1ccc(-c2ccc(S(=O)(=O)N3CCOCC3)cc2)o1	182.4%	-11.3%	u	0.1%	x
Cc1ccc(CNC(=O)CCc2c(C)nc3c(-c4ccc(F)cc4)c(C)nn3c2C)cc1	x	3.4%	x	-6.1%	2.0
SMILES	AmpC inh no detg	FMDV antiviral	HCV inh	AmpC inh detg	HCMV inh
CCOC(=O)c1ccc(N2C(=O)c3n[nH]c(C)c3C2c2ccccc2)cc1 (centres undefined)	-5.5%	-6.6%	6.4%	0.3%	-13.4
COc1ccc(C(=O)ON=C2C=C(C)C(=O)C(C)=C2)cc1	-6.1%[2.29 µM]	1.5%	13.7%	5.8%	-76.1*
COc1ccccc1CNC(=O)CN1C(=O)COc2ccc(S(=O)(=O)Nc3ccccc3)cc21	x	38.5%	x	3.6%	-18.5
CC1=C(C)C(C)=C(C#N)C(=C(C#N)C#N)N1	-19.7%	-4.8%	8.1%	1.3%	84.3
Cc1nc2ccc(-c3nc4cc(N)ccc4o3)cc2[nH]1	-11.7%	0.0%	10µM*	-12.7%	45.8
COc1ccc(NC(=O)c2ccc([N+](=O)[O-])o2)cc1	-5.3%	6.9%	u	0.5%	-101.4*
CCOc1ccc(S(=O)(=O)NCc2ccncc2)cc1NC(=O)c1ccccc1F	-47.9%	32.0%	u	1.1%	u
COc1ccc(-c2ccc(=O)n(Cc3c(F)cccc3Cl)n2)cc1	49.7%	-8.0%	u	4.8%	-25.5
C/C(N)=C(/C#N)C(=O)CSc1cc(C)c2cc(C)cc(C)c2n1	-28.9%	4.3%	10µM*	4.8%	-7.2
CNC(=O)C[C@H]1C(=O)N(CCc2ccccc2)C[C@@H]1C	x	-15.8%	x	x	-3.8
Cc1cccc(OCc2nnc(SCC(=O)N3CCN(c4ccccc4)CC3)o2)c1C	-2.7%	u	-3.7%	1.2%	-13.7
CC(Oc1ccccc1)c1ccnc2nc(N3CCOCC3)nn12 (centres undefined)	31.7%	-7.3%	-3.9%	-0.7%	-6.0
CCN(CCCNc1ncnc2nc[nH]c12)c1cccc(C)c1	u	u	u	u	-76.0*
COc1ccc(CN(C)C(=O)c2cc(-c3ccccc3)nc3ccc(C)cc23)c(OC)c1OC	120.4%	-9.6%	10µM*	10.5%	x
CCOC(=O)OC(C)OC(=O)C1N2C(=O)C(NC(=O)C(N)c3ccccc3)C2SC1(C)C (centres undefined)	x	34.3%	x	x	x
O=C(CN1c2ccccc2Sc2ccccc21)NNC(=O)Nc1cccc(Cl)c1	-55.1%	17.4%	-19.7%	-1.0%	-73.3*
COCC1CCN(C(=O)c2cc(COc3ccc4ncccc4c3)on2)CC1	4.9%	u	1.12µM*	-1.4%	-75.0*
CCc1cccc(NC(=O)CN2c3ccccc3S(=O)(=O)c3ccccc32)c1	x	-2.9%	x	-5.5%	31.6
CSc1ccc(S(=O)(=O)Nc2ccc3c4c(cccc24)CC3)cc1	-44.3%	-8.2%	u	-0.7%	-81.6*
CS(=O)(=O)Nc1cccc(C2=NN(C(=O)c3ccccc3)C(c3cccs3)C2)c1 (centres undefined)	-13.9%	0.0%	u	7.0%	-16.4
COc1ccc(OCCN2CCN(C(=O)c3ccc(OC)c(OC)c3)CC2)cc1	51.7%	u	8.91µM*	-5.4%	-13.7
Cn1nc([N+](=O)[O-])c(C(C#N)c2ccccn2)c(Cl)c1=O (centres undefined)	-29.5%	31.6µM*	u	u	-97.3*
CC(C)CNc1ncnc2c1ncn2[C@H]1CN(Cc2cccc3ccccc23)C[C@@H](CO)O1	x	-2.2%	x	x	-69.6*
Cc1ccc(C(=O)OCC(=O)N2CCC(C)CC2)cc1S(=O)(=O)N1CCOCC1	x	-16.1%	x	x	22.5
COc1ccc(CN2CCOc3ccc(C(O)c4cccnc4)cc3C2)c(F)c1 (centres undefined)	x	-29.6%	x	x	x
